Rows were chosen to be rich in hits. Some 10% of all compounds tested hit in one or more screens of this group.
HPGD inh = HPGD (human) dehydrogenase inhibition; purified HPGD, NADH fluorescence kinetic, PGE2 substrate; Potency, µM, without a hit: at the top dose activity change, negative = inhibition, actives largely listed as inhibitors; actives 4.3% (n = 150,000); also: potency is read from the fitted curve at half-maximal effect
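NADH formation kinetics: reaction with 30 uM PGE2 and 1 mM NAD+ (final), 20 nM enzyme, Tris-HCl pH 8 with Tween 20, after 15 min compound preincubation at room temperature. Fluorescence change, last versus first of five reads.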
LMNA splice mod = changes lamin A minigene splicing in HeLa cells | HeLa LMNA splicing GFP/RFP minigene ratio, 48 h | Potency, µM (series often up to 46.1 µM), for inactives: at the top dose ratio change, negative = inhibition, actives largely listed as inhibitors | actives 0.01% (n = 200,000) | AID 1487; active = well fitted inhibition curve with a large enough effect in the signal ratio, with a control signal flat, not every such curve was filed as active; inconclusive = small, poorly fitted or top-dose-only effect, or effect the other way, or a change in a side signal; the % refers to the signal ratio; also: potency is read from the fitted curve at half-maximal effect
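Read-out is the ratio of GFP to DsRed2 object intensity, acquired by 488 nm laser-scanning cytometry on HeLa lamin A-EGFP minigene reporter cells. Compound incubation 48 hrs at 37 °C in Opti-MEM with 2% FBS; DMSO 0.5% final.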
ALDH1A1 block = inhibitors of human aldehyde dehydrogenase 1A1; P00352; Purified ALDH1A1, NADH fluorescence, propionaldehyde substrate; Potency, µM (top dose mostly 75.3 µM), inactives show top-dose activity, negative = inhibition, most hits filed as inhibitors; actives 7.3% (n = 220,000); AID 1030;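 also: potency is read from the fitted curve at half-maximal effect; plate controls were no enzyme wells and a reference inhibitor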
Target sequence (P00352 whole entry, looked up): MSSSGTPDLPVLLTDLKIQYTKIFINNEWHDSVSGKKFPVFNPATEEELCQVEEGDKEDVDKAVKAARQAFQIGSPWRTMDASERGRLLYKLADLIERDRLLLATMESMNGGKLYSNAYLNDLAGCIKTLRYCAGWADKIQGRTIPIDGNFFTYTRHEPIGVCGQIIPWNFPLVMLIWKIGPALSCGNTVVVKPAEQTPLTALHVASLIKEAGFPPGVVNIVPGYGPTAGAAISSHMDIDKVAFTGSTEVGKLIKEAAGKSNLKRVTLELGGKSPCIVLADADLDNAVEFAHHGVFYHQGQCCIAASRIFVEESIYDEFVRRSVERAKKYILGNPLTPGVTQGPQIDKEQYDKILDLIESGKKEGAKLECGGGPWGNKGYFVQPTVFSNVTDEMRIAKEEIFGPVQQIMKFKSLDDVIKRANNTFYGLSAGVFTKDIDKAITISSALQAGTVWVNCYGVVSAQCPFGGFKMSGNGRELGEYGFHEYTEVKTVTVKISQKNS
Luc counter = counter-screen: inhibitors of Kinase-Glo firefly luciferase. Kinase-Glo luciferase, ATP luminescence, 8 min. Q27757. actives 0.28% (n = 200,000). Potency, µM (highest dose often 38.3 µM), for the others: at the top dose activity change, negative = inhibition, actives largely listed as inhibitors; active = well fitted inhibition curve with a large enough effect; inconclusive = small, poorly fitted or top-dose-only effect; also: potency is read from the fitted curve at half-maximal effect; nearly all actives have a fitted effect of over 60% in size
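Compound is pinned into ATP-containing buffer (10 uM ATP, imidazole pH 7.2, 7 mM MgCl2). Kinase-Glo luciferase reagent is then added. Light output is recorded following an 8-min room-temperature incubation.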
PNC inhibitor = inhibitors of perinucleolar compartment assembly; PC3M PTB-GFP, PNC prevalence imaging, 16 h; stronger effect = lower value; activity change (PNC), negative = inhibition, % at 10 µM; actives 3.1% (n = 140,000); AID 2417;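 active = readout at or below -70, meaning at least 70% loss of cells showing the perinucleolar compartment, a nuclear body marking cancer cells; inconclusive = readout between -30 and a set limit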;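 also: plate controls were DMSO wells for no effect and camptothecin positive control wells for full effect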
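Compounds are pinned in duplicate onto adhered PC3M cells stably expressing GFP-tagged PTB and incubated 16 h at 37 C. Cells are then fixed, nuclei stained with Hoechst, and PNC-positive cells counted.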
Active calls of the source: *; [ ] = dose if it differs, or a comment. Unless noted, calls follow the shape of the dose curve; as a rule, active = well fitted inhibition curve with a large enough effect (not every such curve was filed as active); inconclusive = small, poorly fitted or top-dose-only effect, or another doubt; inactive = no such curve, though single readings can be large or run the other way. Unless noted, % is scaled to controls: 0 for no effect and ±100 for the full control effect.

For COc1ccccc1N1C(=O)CC(Sc2nccc(C)n2)C1=O (centres undefined) the results were HPGD inh -11%, LMNA splice mod -4%, ALDH1A1 block 0%, Luc counter 2% and PNC inhibitor -5.
`CCCCN(CC)C(=O)c1ccc(Cl)c(Cl)c1` gave HPGD inh -25%, LMNA splice mod 3%, ALDH1A1 block 5%, Luc counter 0% and PNC inhibitor 22.
COc1ccc(CNC(=O)C(c2ccncc2)N(C(=O)Cc2cccs2)c2ccccc2)cc1 (centres undefined) was read as HPGD inh -3%, LMNA splice mod -2%, ALDH1A1 block -7%, Luc counter 0% and PNC inhibitor -14.
Screening Cc1cc(C)n(C(=O)CCCC(=O)n2nc(C)cc2C)n1 returned HPGD inh -8%, LMNA splice mod -3%, ALDH1A1 block 0%, Luc counter 3% and PNC inhibitor inconclusive.
Cc1ccc(C)c(NC(=O)CN(C)C(=O)[C@@H](NC(N)=O)C(C)C)c1 was read as ALDH1A1 block -2% and Luc counter -2%.
`O=C(O)CC[C@@]1(c2ccccc2)NC(=O)NC1=O` gave HPGD inh -1%, ALDH1A1 block 2%[13.5 µM] and Luc counter -1%[7.66 µM].
Cc1cc(NS(=O)(=O)c2ccc(N)cc2)nc(C)n1 was read as LMNA splice mod -15%.
For CCCCCN1C=CC=C/C1=C\C=C(C#N)C#N the results were ALDH1A1 block 0.45µM*.
For COc1cccc(NC(=O)NC2(C(F)(F)F)Oc3ccccc3O2)c1 the results were HPGD inh -27%, LMNA splice mod inconclusive, ALDH1A1 block 35µM*, Luc counter 2% and PNC inhibitor inconclusive.
COc1cc(NC(=O)C2=C(N3CCOCC3)/C(=C\c3ccc(N(C)C)cc3)CCC2)cc(OC)c1OC was read as HPGD inh -8%, LMNA splice mod inconclusive, ALDH1A1 block 18µM*, Luc counter -3% and PNC inhibitor 3.
Screening Cc1cc(C(C)(C)C)cc(S(=O)(=O)Nc2ccc(O)c(C(=O)O)c2)c1C returned HPGD inh inconclusive, LMNA splice mod 25%, ALDH1A1 block 4µM*, Luc counter -3% and PNC inhibitor 37.
Screening CC1=C(/C=C/C(C)=C/C=C/C(C)=C/C=O)C(C)(C)CCC1 returned HPGD inh -13% and ALDH1A1 block 22µM*.
`O=C(Nc1ccccc1C(F)(F)F)C1CC(=O)N(c2ccccc2F)C1` (centres undefined) gave HPGD inh -6%, LMNA splice mod -8%, ALDH1A1 block inconclusive, Luc counter 0% and PNC inhibitor -81*.
For O=C(c1ccc(Cl)cc1)[C@@H]1[C@@H]2C(=O)N(c3ccc(Cl)cc3)C(=O)[C@@H]2C2c3ccccc3C=NN21 (some centres undefined) the results were HPGD inh -11%, LMNA splice mod 0%, ALDH1A1 block inconclusive, Luc counter 3% and PNC inhibitor -24.
Screening OC[C@@H](O)C(O[C@@H]1O[C@@H](CO)[C@H](O)[C@H](O)[C@H]1O)[C@H](O)[C@@H](O)CO (some centres undefined) returned LMNA splice mod 11%.
For O=C(C[n+]1ccccc1)Nc1c(Cl)cc(Cl)cc1Cl the results were ALDH1A1 block 7.9µM* and Luc counter -9%.
`CCCCOC(=O)c1ccc(NC(=S)NC(=O)c2c(Br)c(C)nn2C)cc1` gave HPGD inh -27%, LMNA splice mod 7%, ALDH1A1 block 4µM*, Luc counter 1% and PNC inhibitor -19.
`NCC1O[C@@H](O[C@@H]2C(O)[C@H](O[C@H]3OC(CO)C(O)C(N)C3O)[C@@H](N)C[C@H]2N)C(N)C(O)C1O` (some centres undefined) gave HPGD inh -12%, ALDH1A1 block -3% and Luc counter -1%.
`COc1ccc2c(c1)c1nnc(SC)nc1n2C` gave HPGD inh -12%, LMNA splice mod inconclusive, ALDH1A1 block 7%, Luc counter -1% and PNC inhibitor -88*.
COC(=O)N/N=C\c1c(C)[nH]n(-c2ccccc2)c1=O was read as LMNA splice mod -6%[46 µM], ALDH1A1 block -14% and Luc counter -4%.
COc1cc2c(cc1/C=C1/NC(=O)N(CC(=O)Nc3ccccc3)C1=O)OCO2 was read as LMNA splice mod 12%[46 µM], ALDH1A1 block 10% and Luc counter -6%.
For COc1ccc(OC)c(NC(=O)N(C)CCc2c(C)nn(C)c2C)c1 the results were LMNA splice mod 8%[46 µM].
CCCOC(=O)c1ccc(NC(=O)/C=C/c2cccs2)cc1 was read as HPGD inh inconclusive, LMNA splice mod -4%, ALDH1A1 block -15%, Luc counter 0% and PNC inhibitor 52.
`Cc1ccc(S(=O)(=O)N[C@H](C(=O)O)C(C)C)cc1` gave HPGD inh 0%, ALDH1A1 block 8%[13.5 µM] and Luc counter -1%[7.66 µM].
Cc1nc(NC(=O)C2CC3CCCC(C2)C3=O)sc1C (centres undefined) was read as HPGD inh -7%, LMNA splice mod 8%, ALDH1A1 block inconclusive, Luc counter 1% and PNC inhibitor -122*.
Screening CNC(=S)N1N=C(c2ccc(C)cc2)CC1c1cc(OC)ccc1OC (centres undefined) returned LMNA splice mod 1%[46 µM], ALDH1A1 block -4% and Luc counter 1%.
COc1ccc(S(=O)(=O)N2CCC(C(=O)NCc3cccc(OC)c3)CC2)cc1 was read as HPGD inh -11%, LMNA splice mod 9%, ALDH1A1 block -15%, Luc counter 0% and PNC inhibitor 7.
For CC(C)c1onc(C(=O)N2CCCCC2)c1[N+](=O)[O-] the results were HPGD inh 14µM*, LMNA splice mod -15%, ALDH1A1 block inconclusive, Luc counter 3% and PNC inhibitor -2.
Cc1cccc2cc(CN(CC3CCCO3)C(=S)NCc3ccco3)c(=O)[nH]c12 (centres undefined) was read as HPGD inh -13%, LMNA splice mod inconclusive, ALDH1A1 block inconclusive, Luc counter 0% and PNC inhibitor 12.
`Clc1ccc(Cn2ncc3c(NCc4ccco4)ncnc32)c(Cl)c1` gave HPGD inh 28µM*, LMNA splice mod -28%, ALDH1A1 block inconclusive, Luc counter 2% and PNC inhibitor 40.
`CCCc1cc(=O)[nH]c(SCc2nc3ccc([N+](=O)[O-])cc3[nH]2)n1` gave HPGD inh 18µM*, LMNA splice mod inconclusive, ALDH1A1 block -15%, Luc counter -3% and PNC inhibitor 49.
`O=S(=O)(NCCc1csc(-c2ccc(F)cc2)n1)c1ccc(Cl)cc1` gave LMNA splice mod -2%[46 µM].
Screening CCN(CC)S(=O)(=O)c1ccc(N2CCOCC2)c(NC(=O)c2ccc(C#N)cc2)c1 returned ALDH1A1 block 20µM* and Luc counter 2%.
O=C(c1ccccc1)c1ccc(OCCOCCN2CCN(Cc3ccccc3)CC2)cc1 was read as LMNA splice mod -1%[46 µM], ALDH1A1 block 18µM* and Luc counter -1%.
